Measurements from the supplement of paper PMC10369915.

Target: SHP2 N-SH2 domain T42A
Experiment: log2 enrichment relative to wild-type ITIM peptide; higher = stronger binding

| Binder | log2 enrichment |
| --- | --- |
| VFSVRYGELDF [PD-1 ITIM pTyr223 peptide variant D222R] | 2.89 |
| VFWVDYGELDF [PD-1 ITIM pTyr223 peptide variant S220W] | -0.544 |
| VFSVDYGLLDF [PD-1 ITIM pTyr223 peptide variant E225L] | -0.496 |
| VVSVDYGELDF [PD-1 ITIM pTyr223 peptide variant F219V] | -0.0583 |
| VFSFDYGELDF [PD-1 ITIM pTyr223 peptide variant V221F] | -1.03 |
| VFSVWYGELDF [PD-1 ITIM pTyr223 peptide variant D222W] | -0.569 |
| VFSVDYGEHDF [PD-1 ITIM pTyr223 peptide variant L226H] | -1.46 |
| VFSVDYMELDF [PD-1 ITIM pTyr223 peptide variant G224M] | -0.224 |
| VFSVDYWELDF [PD-1 ITIM pTyr223 peptide variant G224W] | -0.623 |
| VFSVDYGELHF [PD-1 ITIM pTyr223 peptide variant D227H] | -0.826 |
| VFSVDYGELLF [PD-1 ITIM pTyr223 peptide variant D227L] | -0.728 |
| VFSYDYGELDF [PD-1 ITIM pTyr223 peptide variant V221Y] | 0.57 |
| VFVVDYGELDF [PD-1 ITIM pTyr223 peptide variant S220V] | -0.0553 |
| VFSVDYYELDF [PD-1 ITIM pTyr223 peptide variant G224Y] | -0.792 |
| VFSVDYKELDF [PD-1 ITIM pTyr223 peptide variant G224K] | 2.48 |
| VWSVDYGELDF [PD-1 ITIM pTyr223 peptide variant F219W] | -0.244 |
| VFSVDYGYLDF [PD-1 ITIM pTyr223 peptide variant E225Y] | -0.767 |
| VFSVDYGELVF [PD-1 ITIM pTyr223 peptide variant D227V] | -0.565 |
| FFSVDYGELDF [PD-1 ITIM pTyr223 peptide variant V218F] | -0.37 |
| VFSVDYGELFF [PD-1 ITIM pTyr223 peptide variant D227F] | -0.714 |

| Binder | log2 enrichment |
| --- | --- |
| VFMVDYGELDF [PD-1 ITIM pTyr223 peptide variant S220M] | -0.0956 |
| YFSVDYGELDF [PD-1 ITIM pTyr223 peptide variant V218Y] | -0.0716 |
| VFSVDYLELDF [PD-1 ITIM pTyr223 peptide variant G224L] | -0.0968 |
| VFSVDYGELDV [PD-1 ITIM pTyr223 peptide variant F228V] | -1.42 |
| VFSIDYGELDF [PD-1 ITIM pTyr223 peptide variant V221I] | -0.464 |
| VFSVIYGELDF [PD-1 ITIM pTyr223 peptide variant D222I] | -0.259 |
| VFSVDYGFLDF [PD-1 ITIM pTyr223 peptide variant E225F] | -0.82 |
| IFSVDYGELDF [PD-1 ITIM pTyr223 peptide variant V218I] | -0.151 |
| VFSVDYGRLDF [PD-1 ITIM pTyr223 peptide variant E225R] | -0.382 |
| VFSKDYGELDF [PD-1 ITIM pTyr223 peptide variant V221K] | -1 |
| VFSVDYGEIDF [PD-1 ITIM pTyr223 peptide variant L226I] | -0.691 |
| VFFVDYGELDF [PD-1 ITIM pTyr223 peptide variant S220F] | -0.202 |
| VFSVDYGEKDF [PD-1 ITIM pTyr223 peptide variant L226K] | -1.37 |
| VFSVDYGELDR [PD-1 ITIM pTyr223 peptide variant F228R] | -1.52 |
| VFSVDYGELDI [PD-1 ITIM pTyr223 peptide variant F228I] | -1.45 |
| VFSVVYGELDF [PD-1 ITIM pTyr223 peptide variant D222V] | 0.135 |
| KFSVDYGELDF [PD-1 ITIM pTyr223 peptide variant V218K] | 0.439 |
| VFSVDYGELDL [PD-1 ITIM pTyr223 peptide variant F228L] | -1.19 |
| VFSVDYGELRF [PD-1 ITIM pTyr223 peptide variant D227R] | -0.941 |
| VFSHDYGELDF [PD-1 ITIM pTyr223 peptide variant V221H] | -1.23 |

| Binder | log2 enrichment |
| --- | --- |
| VFSVFYGELDF [PD-1 ITIM pTyr223 peptide variant D222F] | -0.334 |
| VFHVDYGELDF [PD-1 ITIM pTyr223 peptide variant S220H] | 0.0672 |
| VRSVDYGELDF [PD-1 ITIM pTyr223 peptide variant F219R] | 1.24 |
| VFSVMYGELDF [PD-1 ITIM pTyr223 peptide variant D222M] | 0.307 |
| VFSLDYGELDF [PD-1 ITIM pTyr223 peptide variant V221L] | -0.962 |
| VFRVDYGELDF [PD-1 ITIM pTyr223 peptide variant S220R] | 1.22 |
| VFSVDYGELDY [PD-1 ITIM pTyr223 peptide variant F228Y] | -1.37 |
| VFSVDYGELDH [PD-1 ITIM pTyr223 peptide variant F228H] | -1.32 |
| VFSVDYGKLDF [PD-1 ITIM pTyr223 peptide variant E225K] | 0.303 |
| VYSVDYGELDF [PD-1 ITIM pTyr223 peptide variant F219Y] | 0.45 |
| MFSVDYGELDF [PD-1 ITIM pTyr223 peptide variant V218M] | 0.0157 |
| VFSVDYGELDW [PD-1 ITIM pTyr223 peptide variant F228W] | 0.678 |
| VFSVDYGELWF [PD-1 ITIM pTyr223 peptide variant D227W] | -0.71 |
| VFSVYYGELDF [PD-1 ITIM pTyr223 peptide variant D222Y] | 0.0176 |
| VFSVDYGHLDF [PD-1 ITIM pTyr223 peptide variant E225H] | -0.301 |
| VFSVHYGELDF [PD-1 ITIM pTyr223 peptide variant D222H] | 1.68 |
| VFSVDYGEYDF [PD-1 ITIM pTyr223 peptide variant L226Y] | -1.46 |
| VFSMDYGELDF [PD-1 ITIM pTyr223 peptide variant V221M] | -0.943 |
| VFSVDYGILDF [PD-1 ITIM pTyr223 peptide variant E225I] | -0.312 |
| VFSRDYGELDF [PD-1 ITIM pTyr223 peptide variant V221R] | -1.04 |
